# Screens as filed in PubChem BioAssay.
# The list is not random: actives were taken first. Their share in the collection is about 1%.
# EBNA-1 inhibitor = EBNA-1 DNA-binding inhibitors, primary screen, biochemical, fluorescence polarization. inhibition, % at 14.8 µM. 300,000 compounds, 0.34% hits. AID 1950, 2009; in the data active = inhibition above about 28%
# EBV gp42 block = Epstein-Barr virus gp42 inhibitors, primary screen, biochemical, uHTS, fluorescence polarization; 220,000 compounds, 0.42% hits; Fluorescence polarization binding assay, mP read-out; inhibition, % (tested at 21.74 µM); Glycoprotein 42 (Epstein-Barr virus (strain AG876)), Q1HVG2; in the data active = inhibition above about 50%
# Target sequence (Q1HVG2 whole entry, looked up): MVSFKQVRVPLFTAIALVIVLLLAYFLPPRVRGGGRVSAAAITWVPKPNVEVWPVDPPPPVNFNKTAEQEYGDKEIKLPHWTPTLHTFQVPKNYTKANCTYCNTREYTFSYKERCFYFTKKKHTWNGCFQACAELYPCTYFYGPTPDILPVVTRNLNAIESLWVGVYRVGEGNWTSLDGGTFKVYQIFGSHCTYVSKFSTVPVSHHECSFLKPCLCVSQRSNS
# MEX-5 binding = MEX-5 zinc finger RNA-binding disruptors – biochemical, C. elegans, fluorescence polarization, MLPCN library, primary screen; activity score (negative = inhibition of binding), % at 10 µM; Zinc finger protein mex-5 (Caenorhabditis elegans), Q9XUB2; MEX-5/FITC-TCR2 RNA binding; active compounds read low; 300,000 compounds, 0.38% hits;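 active = inhibition past about -25% in most replicates, and total fluorescence under double the plate's negative control median, limit read from the data; inconclusive = replicates evenly split on the limit, or fluorescence at least double controls; inactive = too little inhibition in most replicates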;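 note: 0% = DMSO and -100% = 5 µM competing unlabeled TCR2 RNA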
# ZTA counter = ZTA (EBV) inhibition in EBNA-1 counter-screen; P03206; ZTA-DNA binding, fluorescence polarization; inhibition, % at 11 µM; 320,000 compounds, 0.15% hits; in the data active = inhibition above about 33%
# Target sequence (P03206 whole entry, looked up): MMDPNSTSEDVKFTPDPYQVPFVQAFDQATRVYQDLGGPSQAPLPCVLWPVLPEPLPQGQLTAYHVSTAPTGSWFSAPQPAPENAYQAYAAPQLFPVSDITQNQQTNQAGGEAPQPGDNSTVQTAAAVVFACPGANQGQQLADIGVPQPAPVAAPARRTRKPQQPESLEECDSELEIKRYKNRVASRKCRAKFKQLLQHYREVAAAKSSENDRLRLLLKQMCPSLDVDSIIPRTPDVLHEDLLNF
# The depositor's hits bear a star; ? = inconclusive; nt = no result given; + = active, no number.
SMILES,EBNA-1 inhibitor,EBV gp42 block,MEX-5 binding,ZTA counter
O=C1c2cccc3cccc(c23)C(=O)N1/N=C/c1ccc(O)cc1O,5.1,-2.6,-3.3,4.8
NS(=O)(=O)c1ccc(NC(=O)Nc2ccc3c(c2)OCO3)cc1,nt,nt,1.0,nt
CCN(CC)c1ccc(C=C2C(=O)OC(C)(C(C)(C)C)OC2=O)cc1 (stereo not given),-2.4,nt,-68.6*,-11.7
O=C(CSc1c2c(nc3ccccc13)CCCC2)NCc1ccco1,3.1,-5.8,2.9,13.4
O=C1C2=C(SCCS2)C(=O)N1CCCO,6.0,117.3*,-21.9,12.1
O=C1CSC(=S)N1/N=C/c1cc(Br)c(O)c(Br)c1,-3.2,nt,-32.8*,-1.5
CC(=O)C1=C(c2ccccc2)N(C(C)=O)n2c(C)nnc2S1,-0.3,-10.1,-44.6*,13.7
O=C(NNC(=O)C1CCN(S(=O)(=O)c2ccc(Cl)cc2)CC1)c1ccccc1O,-4.7,nt,0.5,-4.3
CC(=O)Nc1ccccc1NC(=O)C/C(C)=N/NC(=O)Cc1cccc2ccccc12,5.7,nt,1.7,26.3
C[C@@]12CCC[C@@](C)(C(=O)O)C1CC[C@@]13C[C@@H](NCc4ccccc4)[C@@](C)(CCC12)C3 (stereo not given in full),nt,nt,nt,-8.0
C[n+]1cccc(C(=O)Nc2ccccc2)c1,-10.1,nt,-1.0,-4.3
CCN(CC)c1ccc(C=C2C(=O)OC(c3ccccc3)OC2=O)cc1 (stereo not given),-9.4,90.8*,1.6,-3.8
COc1ccc(Cn2c3ccc(OC)cc3c3nc4ccccc4nc32)cc1,-2.7,66.7*,-38.8*,13.5
CN1CCN(c2cc(N3CCN(C(=O)c4ccco4)CC3)c3c4c(onc24)-c2ccccc2C3=O)CC1,1.4,nt,23.5,15.9
COc1cc(C(=O)NCC(c2ccco2)N2CCc3ccccc3C2)cc(OC)c1OC (stereo not given),-5.8,nt,0.8,-5.5
O=C(CCNS(=O)(=O)c1ccc(Br)cc1)NCc1ccc(Cl)cc1,12.3,nt,1.1,5.8
CCOC(=O)CSc1nnc(NC(=O)CCc2ccccc2)s1,-6.8,nt,0.0,3.3
Cc1ccc(N2CC(C(=O)Nc3nnc(SCC(=O)Nc4nc(C)cs4)s3)CC2=O)cc1 (stereo not given),31.0*,-12.1,-0.9,-11.3
COc1ccc2nc(N3C(=O)/C(=C/c4ccc(Cl)cc4)NC3=S)sc2c1,nt,54.5*,nt,nt
COc1ccc(OC)c(/C=c2\sc3nc(-c4cccs4)nn3c2=O)c1,4.8,134.7*,-51.5*,-4.3
CC1(CCl)N([O-])C2=C(CCCC2)[N+]1=O (stereo not given),-1.3,-29.9,-36.5*,-6.8
Oc1ccccc1CNCCCN1CCOCC1,7.4,nt,0.5,4.5
CCN(CC)CCCNC(=O)c1oc2ccc(S(=O)(=O)N3CC(C)CC(C)C3)cc2c1C (stereo not given),-2.1,nt,-1.6,-14.8
O=C1c2cccc3cccc(c23)C(=O)C1(O)O,1.9,nt,-58.7*,-13.5
O=C(NCc1ccco1)c1c2c(nc3ccccc13)CCC2,1.9,61.9*,-0.7,11.7
SMILES,EBNA-1 inhibitor,EBV gp42 block,MEX-5 binding,ZTA counter
O=[N+]([O-])c1cc(Cl)ccc1NCCNc1ncc(C(F)(F)F)cc1Cl,17.2,-3.8,-0.9,9.8
Cc1cc(O)cc2c1C(=O)/C(=C/c1ccco1)O2,2.2,nt,-42.2*,-0.3
OCCCc1nc2n(n1)C(c1cccs1)C=C(c1ccc(Br)cc1)N2 (stereo not given),-5.3,140.7*,-68.3*,2.5
CCN(CC)c1ccc(/C=C(/C#N)c2nc3ccc(C)cc3[nH]2)c(OC(C)C)c1,-2.9,66.9*,-14.7,-7.0
CCCOc1cc(N(CC)CC)ccc1/C=C(/C#N)c1nc2ccc(C)cc2[nH]1,-1.0,92.2*,-4.3,2.1
N#CC(c1nc2ccccc2nc1N1CCCC1)S(=O)(=O)c1ccccc1 (stereo not given),3.2,102.5*,-2.8,2.0
O=c1[nH]c(C(Cl)Cl)nc2sc3c(c12)CCN(Cc1ccccc1)C3,-5.1,56.2*,-9.4,15.1
CCOC(=O)c1c(Nc2ccccc2N)cc(C)nc1C,-1.6,81.0*,nt,-2.1
Cc1cc(C=C2C(=O)CCCC2=O)c(C)n1-c1ccccc1,1.5,-2.9,0.8,11.7
CN1C=CC2=C(C#N)C(N)C(C#N)(C#N)C(c3ccccc3)C2C1 (stereo not given),-4.1,62.6*,?,14.2
CCSc1cc(N2CCCC2)nc(-c2ccccc2)n1,9.7,0.9,2.6,22.5
COc1ccc(-n2c(N)c(C#N)c3ccc([N+](=O)[O-])cc3c2=O)cc1,4.3,52.0*,-5.0,10.3
CCc1ccc2nc(NC(=O)Cn3cnc4ccccc4c3=O)sc2c1,7.4,-21.3,-1.5,14.4
O=C(O)CCNc1ccc(NCCC(=O)O)c2c1C(=O)c1ccccc1C2=O,128.1*,nt,-54.6*,158.3*
CCOc1ccc(S(=O)(=O)N2CCN(C(=O)CCC(=O)N3CCOCC3)CC2)cc1,-9.9,nt,-2.9,-9.9
COCCN(C(=O)c1cc2c(s1)CCCCC2)c1c(N)n(Cc2ccccc2)c(=O)[nH]c1=O,8.5,nt,-1.6,-0.2
CC(C)c1ccc(C2/C(=C(/O)c3ccc(F)cc3)C(=O)C(=O)N2CCCN2CCOCC2)cc1 (stereo not given),0.7,nt,-1.5,-13.7
CCCCNC(=O)CN1C(=O)COc2ccc(S(=O)(=O)N3CCCCCC3)cc21,-14.3,nt,0.2,0.2
Cc1[nH]n(-c2ccccc2)c(=O)c1C=Nc1ccc2[nH]c(=O)[nH]c2c1,-1.1,-13.1,-6.6,-0.3
CC(C)(C)NC(=O)c1sccc1C(=O)O,-1.5,99.9*,-4.1,-3.5
O=C(O)CCCCCN1C(=O)/C(=C\c2ccc(-c3ccc(Cl)cc3)o2)SC1=S,2.0,25.2,-3.9,-1.6
O=S(=O)(Nc1nc2ccccc2nc1N1CCc2ccccc2C1)c1ccc(Cl)cc1,4.9,-1.7,0.4,10.3
COC(=O)C1=C(C)N=C2SC(C#N)=C(N)N2C1c1cccc(OC)c1 (stereo not given),-4.0,-21.1,-28.1*,7.7
Cc1nn(-c2ccccc2)c(Cl)c1/C=N/Nc1ccc(S(=O)(=O)Nc2ccccc2C(=O)O)cc1[N+](=O)[O-],15.1,73.0*,-0.1,15.8
COc1nc(-c2ccc(Cl)cc2Cl)nc2ccccc12,-1.6,nt,-2.3,-4.7
SMILES,EBNA-1 inhibitor,EBV gp42 block,MEX-5 binding,ZTA counter
COc1ccccc1/C=C(/CC(=O)NCc1ccc2c(c1)OCO2)c1nc2ccccc2s1,36.4*,-15.3,-1.0,-1.3
Cn1c(CN2CCN(S(C)(=O)=O)CC2)nc2cc([N+](=O)[O-])ccc21,8.5,nt,1.6,-4.0
CCn1c(C)cc(C=C2C(=O)c3ccccc3C2=O)c1C,nt,107.3*,-7.7,nt
O=C(O)CCCNc1cc(N2CCC3(CC2)OCCO3)c2noc3c2c1C(=O)c1ccccc1-3,93.0*,12.6,nt,143.1*
CCOc1ncccc1C(=O)Nc1cc(S(=O)(=O)N2CCCCC2)ccc1C,nt,nt,nt,12.0
O=C(Nc1ccnn1C1CCN(C(=O)c2cccc(Cl)c2)CC1)C1CC1,-3.8,nt,-0.2,1.1
